KB-3-1 tox – qHTS assay for MDR1-selective chemotherapeutics: Primary screen using the parental adenocarcinoma cell KB-3-1. KB-3-1 viability, CellTiter-Glo ATP luminescence, 72 h. Potency, µM (titrated, usually from 46.1 µM), actives largely listed as cytotoxic. 400,000 compounds, 1.4% hits; note: nearly all actives have a fitted effect of over 60% in size
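Using CellTiter-Glo luminescence, growth of non-resistant KB-3-1 adenocarcinoma cells is assessed 72 h after pin-tool compound addition at 37 °C. Normalized responses across the concentration series yield fitted curves.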
DT40 TDP1 CPT – qHTS for Inhibitors of human tyrosyl-DNA phosphodiesterase 1 (TDP1): qHTS in cells in presence of CPT; chicken DT40 Tdp1-/-;hTDP1 cells + 20 nM CPT, ATP luminescence, 48 h; Potency, µM (highest dose often 46.2 µM), hits mostly inhibitors; 420,000 compounds, 12% hits; note: nearly all actives have a fitted effect of over 55% in size
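Cell growth measured by CellTiter-Glo luminescence after a minimum 48 h, 37 C compound exposure with 20 nM CPT in Tdp1-knockout DT40 cells stably expressing hTDP1, seeded 400/well; qHTS titration format.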
TDP1 cell noCPT – qHTS for Inhibitors of human tyrosyl-DNA phosphodiesterase 1 (TDP1): qHTS in cells in absence of CPT; 420,000 compounds, 15% hits; AID 686978, 2013; DT40 Tdp1-/- hTDP1 cells, no CPT, ATP luminescence, 48 h; Potency, µM (doses to about 46.2 µM), usual class: inhibitors; note: nearly all actives have a fitted effect of over 55% in size
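Readout: luminescence from CellTiter-Glo after 30 min in the dark at RT. Cells: DT40 Tdp1-/- with stable hTDP1, 400/well. Exposure: compounds alone, ≥48 hr, 37 °C.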
HT1080-NT tox – qHTS for induction of synthetic lethality in tumor cells producing 2HG: qHTS for the HT-1080-NT fibrosarcoma cell line; HT-1080-NT fibrosarcoma viability, CellTiter-Glo ATP luminescence, 48 h; Potency, µM (titrated, usually from 46.1 µM), actives largely listed as cytotoxic; 360,000 compounds, 1.6% hits;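 note: NT is the 2HG producing partner of a matched IDH1 knockdown line; nearly all actives have a fitted effect of over 55% in size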
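Viability of the 2HG-overproducing fibrosarcoma line after 48 hours of compound exposure at 37 degrees C was determined by luminescence with CellTiter-Glo, and concentration-effect curves were then fitted and categorized.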
KB-V1 MDR tox – qHTS assay for MDR1-selective chemotherapeutics: Primary screen using the drug-selected MDR subline cells KB-V1; KB-V1 MDR cells viability, CellTiter-Glo, 72 h; Potency, µM (series often up to 46.1 µM), actives largely listed as cytotoxic; 400,000 compounds, 3.4% hits; AID 1347076, 2019; note: nearly all actives have a fitted effect of over 60% in size
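In this primary screen, KB-V1 cells overexpressing P-gp are incubated with library compounds (lowest to highest concentration) for 72 h at 37 degrees C before a luminescent ATP viability read.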
HT1080 IDH1KD tx – qHTS for induction of synthetic lethality in tumor cells producing 2HG: qHTS for the HT-1080-IDH1KD cell line; HT-1080 IDH1 knockdown viability, ATP luminescence, 48 h; Potency, µM (series often up to 46.1 µM), most hits filed as cytotoxic; 360,000 compounds, 2% hits
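In this qHTS, HT-1080 cells depleted of IDH1 are exposed for 48 h at 37 °C to compound titrations. Toxicity is scored from CellTiter-Glo luminescence, with DMSO as full viability and medium alone as none.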
Hits are given with their value; - = inactive; ? = inconclusive; . = not tested or not shown; ! = not active in a repeat; [ ] = remark or other dose. An excerpt weighted towards active compounds, which were near 19% of everything screened. Calls come from the whole dose curve; as a rule, active = well fitted curve in the direction sought with a large enough effect; inconclusive = small, poorly fitted or top-dose-only effect, or another doubt; inactive = no such curve, though single readings can be large; an effect the other way counts as inactive or inconclusive.

SMILES | KB-3-1 tox | DT40 TDP1 CPT | TDP1 cell noCPT | HT1080-NT tox | KB-V1 MDR tox | HT1080 IDH1KD tx
O=c1[nH]c2ccccc2c(=O)n1-c1ccc(Cl)cc1Cl | - | 16µM | 18µM | - | ? | -
CCCCCn1c(N)c(C(=O)NCCN2CCOCC2)c2nc3ccccc3nc21 | ? | ? | 13µM | 16µM | ? | 18µM
CC1=C(C)CN2CC(C#N)=C(N)C2C1 (stereo unspecified) | - | ? | ? | ? | - | -
CC1=C(C/C(C)=C/c2ccccc2)/C(=C/CO)[C@@H]2OC(=O)O[C@]2(C)C12CC2 | - | 8.2µM | 11.6µM | - | - | -
C=CCn1c(O)c(/C=C2/C=CC=N2)c(=O)[nH]c1=O | - | ? | ? | ? | ? | ?
Cc1cc(-c2nc3ccccc3s2)ccc1NC(=O)c1cc(Cl)ccc1Cl | - | ? | ? | . | - | .
CCC(=Nc1ccccc1N)c1c(O)[nH]c(=O)[nH]c1=O | - | - | - | - | ? | -
COc1ccc(C2C=C(c3ccccc3)Nc3nc(NC(=O)/C=C/c4ccccc4Cl)nn32)cc1 (stereo unspecified) | ? | 5.17µM | 3.66µM | . | - | .
CCn1ccnc1CN1CCCC(C(=O)c2ccc(SC)cc2)C1 (stereo unspecified) | - | ? | 18.4µM | - | ? | -
COCCOC(=O)c1c(N)n(Cc2ccccc2)c2nc3ccccc3nc12 | - | ? | ? | - | - | -
Cc1nn(CC(C)C)c(Cl)c1C(=O)NC1CCCC1 | - | - | - | - | - | -
O=P(NCc1ccccc1)(Oc1ccccc1)Oc1ccccc1 | - | ? | - | - | - | -
CCCCNC(=O)c1c(N)n(Cc2ccc3c(c2)OCO3)c2nc3ccccc3nc12 | - | 29µM | ? | - | - | -
COc1ccc(-c2nn3c(=O)cc(CN4CCN(C(=O)COc5ccc(F)cc5)CC4)nc3s2)cc1 | - | - | ? | . | - | .
COc1ccc(-c2nn3c(=O)cc(CN4CCN(S(=O)(=O)c5ccc(C)cc5)CC4)nc3s2)cc1 | - | 21µM | 16µM | . | - | .
Nc1c(C(=O)NCc2ccco2)c2nc3ccccc3nc2n1CCN1CCOCC1 | - | ? | ? | ? | ? | ?
CCOP(=O)(Cc1cc(C(=O)CC)c(C)o1)OCC | - | - | ? | - | - | -
CC1(C(O)(C#CCN2CCCCC2)c2ccccc2)CCCC1 (stereo unspecified) | ? | ? | ? | - | - | -
CCC1(Cc2ccccc2)C(=O)NC(=S)N(C)C1=O (stereo unspecified) | - | - | - | - | ? | -
COc1cccc2c1C(=O)c1c(O)c3c(c(O)c1C2=O)C[C@@](O)(C(=O)CO)C[C@@H]3O[C@H]1C[C@H](N)[C@H](OC2CCCCO2)[C@H](C)O1 (stereo partly specified) | ? | 0.282µM | ? | . | ? | .
NC(=S)c1cn(C2OC(CO)C(O)C2O)c2ncnc(N)c12 (stereo unspecified) | ? | 0.13µM | 0.164µM | ? | - | 1.3µM
CCCCn1c(N)c(C(=O)NCc2cccs2)c2nc3ccccc3nc21 | ? | - | ? | ? | 13µM | ?
COc1ccc(OCC(=O)N2CCN(Cc3cc(=O)n4nc(-c5ccccc5C)sc4n3)CC2)cc1 | - | 15µM | 10µM | . | - | .
CC[C@@H](C(=O)O)[C@@H]1O[C@@H]([C@@H](C)[C@H](O)[C@H](C)C(=O)[C@H](CC)[C@H]2O[C@]3(C=C[C@@H](O)[C@]4(CC[C@@](C)([C@H]5CC[C@](O)(CC)[C@H](C)O5)O4)O3)[C@H](C)C[C@@H]2C)[C@@H](C)C[C@@H]1C | . | 0.473µM | 0.266µM | . | . | .
COc1ccc(Cn2c(N)c(C(=O)NCc3ccco3)c3nc4ccccc4nc32)cc1 | ? | ? | ? | - | - | -
SMILES | KB-3-1 tox | DT40 TDP1 CPT | TDP1 cell noCPT | HT1080-NT tox | KB-V1 MDR tox | HT1080 IDH1KD tx
O=c1[nH]c(=O)n(Cc2ccccc2)c(O)c1C=NCCCO | - | - | - | - | - | -
COC(=O)C1=C(c2ccc(F)cc2OCc2ccccc2)C[C@@H]2CC[C@H]1N2C(=O)NCc1ccc(Br)cc1 | ? | ? | 14.6µM | - | - | -
CC(C)C[C@H]1CNC(=S)N1CC1CCN(CC2CCC(C(C)(C)C)CC2)CC1 (stereo partly specified) | - | 16µM | 16µM | - | - | -
C[N+](C)(C)CC1CCCc2ccccc2C1=O (stereo unspecified) | ? | 2.91µM | 2.59µM | ? | - | 5.8µM
OCC1OC(n2cnc3c(Cl)ncnc32)C(O)C1O (stereo unspecified) | . | 9.2µM | 4.61µM | . | . | .
Cn1cc(C=C(C#N)C#N)c2ccccc21 | - | - | - | - | - | -
Cc1ccc(-c2cc(C(F)F)n3ncc(C(=O)N4CCC5(CC4)OCCO5)c3n2)cc1 | - | ? | ? | - | - | -
CSc1ncc(CN2CCCC(C(=O)c3sccc3C)C2)cn1 (stereo unspecified) | - | ? | ? | - | ? | -
CC=C(CC)C1(CCC)C(=O)NC(=S)NC1=O | - | - | - | - | - | ?
COc1cccc(CN2CCN(C(=O)COc3ccc4ccccc4c3)CC2)c1 | - | ? | ? | - | ? | -
COc1cccc(C(=O)C2CCCN(Cc3cccc(C)n3)C2)c1 (stereo unspecified) | - | 18µM | 16µM | - | - | -
CN1CCC2(CC1)NC(=O)c1ccccc1N2 | - | - | - | - | - | -
Cc1ccccc1S(=O)(=O)N1C[C@H]2[C@H]3C(=O)N(C4CCCCC4)C(=O)[C@H]3CC(=O)[C@H]2[C@@H]1c1ccc(Cl)cc1 | - | ? | ? | - | - | -
C=CCc1ccc(OC)cc1 | - | 3.66µM! | ? | - | - | -
CC(OC(=O)c1cn(C)c2ccccc12)C(=O)N1CCCC1 (stereo unspecified) | - | - | - | - | - | -
CC(C)NCC(O)c1ccccc1Cl (stereo unspecified) | . | - | - | . | . | .
COCCCn1c(N)c(C(=O)NCCC(C)C)c2nc3ccccc3nc21 | ? | ? | ? | - | 23µM | ?
Cc1ccc(CN2CCCC(C(=O)c3sccc3C)C2)o1 (stereo unspecified) | - | - | 20.6µM | - | ? | -
COC(=O)C1=C(c2ccc(F)cc2OCc2ccccc2)C[C@@H]2CC[C@H]1N2C(=O)NCCc1ccc(F)cc1 | - | ? | 20.6µM | - | ? | -
Cn1cc(/C=C(\C(=O)O)C(C(=O)O)=C2CCCCC2)c2ccccc21 | - | 23µM | 15µM | - | - | -
